# Measurements as given in the supplement of paper PMC3334620.
# The full ranking holds about 33,000 sequences; the median of “E-score (-0.5 to 0.5)” is about -0.032, and the highest 2% start at about 0.36. The list comes from a sample in which the highest values are over-represented; it also holds similar and randomly drawn sequences.
# Biological target: T1, Sko1 (UniProt Q02100)
# T1 sequence: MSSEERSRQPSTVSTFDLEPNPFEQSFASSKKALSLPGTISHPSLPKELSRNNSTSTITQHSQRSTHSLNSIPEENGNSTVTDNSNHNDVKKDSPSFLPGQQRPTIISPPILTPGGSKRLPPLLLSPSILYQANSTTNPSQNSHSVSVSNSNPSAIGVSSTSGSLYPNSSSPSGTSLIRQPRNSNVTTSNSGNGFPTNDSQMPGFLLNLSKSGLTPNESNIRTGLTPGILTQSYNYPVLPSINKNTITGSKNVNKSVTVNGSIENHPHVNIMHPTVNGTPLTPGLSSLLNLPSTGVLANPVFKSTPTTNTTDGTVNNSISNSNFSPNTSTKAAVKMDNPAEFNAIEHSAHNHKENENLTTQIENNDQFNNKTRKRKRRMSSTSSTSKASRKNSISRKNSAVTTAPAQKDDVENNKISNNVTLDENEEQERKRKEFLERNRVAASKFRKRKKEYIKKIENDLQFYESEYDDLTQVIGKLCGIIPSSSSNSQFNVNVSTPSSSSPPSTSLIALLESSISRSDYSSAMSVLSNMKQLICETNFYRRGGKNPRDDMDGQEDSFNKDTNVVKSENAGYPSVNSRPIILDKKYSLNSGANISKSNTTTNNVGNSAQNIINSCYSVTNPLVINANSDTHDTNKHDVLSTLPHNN
# Assay: PBM E-score (8-mer binding enrichment) (E-score (-0.5 to 0.5)); higher = stronger / more preferred TF binding
# Details: protein concentration: 200 nM; construct: GST-full length
# Protocol: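 Universal 'all 10-mer' protein binding microarrays (Agilent AMADID 015681) probed with GST-tagged S. cerevisiae TFs (full-length or DBD) made by in vitro transcription/translation (PURExpress), about 100-200 nM. Bound TF was detected with fluorescent anti-GST. Each ungapped 8-mer (which stands for itself and its reverse complement) is scored by the PBM enrichment score (E-score), a modified Wilcoxon-Mann-Whitney statistic from -0.5 to +0.5, computed with the Universal PBM Analysis Suite. Scale: above 0.35 generally sequence-specific binding.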
row,Sequence,PBM E-score
1,ACGTGAAG,0.326
2,CGTGACGC,0.422
3,ATGTACAT,0.32
4,CAGCAGGC,-0.22
5,CGATGACG,0.482
6,ACAACGAA,0.0922
7,CGTAATAG,0.435
8,CTTCGTTA,0.161
9,AAAGACGA,0.172
10,ACGTCTTA,0.408
11,CATCATAC,0.377
12,ACGTAGAG,0.387
13,CGTATTTA,0.419
14,GCGACGGA,-0.237
15,GCAACGCA,0.0485
16,AGGTATTC,0.0465
17,CGCGTCAA,0.34
18,ATGTCATC,0.389
19,CCTACGGC,-0.34
20,AGAATCCC,-0.0186
21,AGTACGAC,0.157
22,ACGTAACT,0.459
23,GCCGTAGC,-0.328
24,CCGTGGTC,-0.235
25,ATTACGGA,0.287

row,Sequence,PBM E-score
1,TAAAGAGA,0.0871
2,AGAGCTGG,-0.228
3,CCACGTGC,0.341
4,GCAACCCC,-0.249
5,AAGTGGTG,-0.113
6,GCGTTGTA,0.057
7,AGTTGCCC,-0.107
8,CGATGTAA,0.175
9,ATGCTAAT,0.209
10,ACGTGACC,0.292
11,AGTTAGCG,0.113
12,AGGCGCGG,-0.242
13,ATCGTCCC,-0.0614
14,CTCGTCTC,-0.19
15,TATACGCA,0.411
16,TGCGTCAA,0.377
17,ACAGAGCA,-0.0386
18,AGAATACG,0.304
19,ATCATATA,0.244
20,AACGTAGA,0.357
21,AGCGTATA,0.15
22,ACTGGTTA,0.0712
23,ATTACGTG,0.487
24,CACTCCTC,-0.168
25,GTCCAGTA,-0.0738

row,Sequence,PBM E-score
1,ATCATACG,0.365
2,CCTATGTA,-0.0157
3,AGCATCCA,-0.238
4,GATTACTA,0.204
5,CATCGCCG,-0.137
6,CGCGAACC,-0.0595
7,CGTGATGA,0.36
8,TATAACGA,0.186
9,ACACACGT,0.433
10,AGAACGTG,0.246
11,CCGTATCG,-0.171
12,ACACATAA,0.262
13,AACCCAAG,-0.00525
14,AGTGACCC,-0.23
15,GCCTGATA,-0.0647
16,AACGTTAT,0.368
17,CACGTTTA,0.321
18,ACAGAGAG,-0.274
19,ACCGTAAA,0.206
20,GGACGTTA,0.251
21,GGTCATTA,0.232
22,GAAATTAC,0.323
23,ATACGAAA,0.346
24,AACTGACG,0.363
25,AGCAAAAC,0.0756

row,Sequence,PBM E-score
1,AGTATGCA,-0.0795
2,GACACCAC,-0.0851
3,AGTGACAA,0.0709
4,GATGACAC,0.257
5,CATGACGG,0.326
6,ACGCGTAG,0.259
7,CATACTCA,0.0384
8,ACGTAGAA,0.434
9,CAATAGCA,-0.132
10,CGTGCTAC,0.208
11,CGCGGAAC,-0.165
12,ATACGTGC,0.406
13,ACGTAGGA,0.446
14,ACACGTCG,0.335
15,CCTGCGTA,0.315
16,AACAGAGG,-0.205
17,CAAACCAA,-0.0239
18,CGGAAGGA,-0.178
19,CACGCACC,0.115
20,CCTACGCA,0.361
21,ATCGGCCC,-0.133
22,CCGTAGGC,-0.293
23,AACGTCCC,-0.0499
24,GCGGTCTA,0.0211
25,ATGCCAAA,-0.0114

row,Sequence,PBM E-score
1,AAGATGTA,0.206
2,ACCCACGT,0.374
3,ACGTGTGA,0.401
4,AAGTAAGT,0.0641
5,ACGTAAGA,0.476
6,CGGTAGCC,0.0295
7,CACCAGCA,0.0552
8,CTAGTTAC,0.099
9,CTGACGAA,0.373
10,GACATCAA,0.275
11,ATACCGTG,-0.0765
12,GAGTAAGA,0.0882
13,ACACGCAA,0.376
14,CCGACTCA,-0.246
15,GTCGAGAA,0.107
16,ACGTATTG,0.464
17,ACGAGTCC,-0.0325
18,TCAGAGAA,0.00926
19,AGGTGACG,0.388
20,CTTACGGC,-0.277
21,AGTCAGTC,-0.02
22,GTACGTCA,0.491
23,CCGTATCC,-0.133
24,AAAGCTTA,0.141
25,CGTAGTAG,0.309

row,Sequence,PBM E-score
1,CGGTGACG,0.449
2,CTAATGGA,-0.158
3,AAACGTAA,0.462
4,GTTACGTA,0.483
5,AACGTCAA,0.424
6,GACGTATC,0.422
7,ACAATACA,0.0868
8,GACGTGTA,0.374
9,AGCGTACT,-0.0878
10,GCACTTAA,0.109
11,GGCATTGA,-0.104
12,CCGTCGTA,0.11
13,CAATCTGG,-0.104
14,CCGTGATA,-0.0242
15,ATCATGAA,0.126
16,ATAATTTA,0.222
17,ATTCTAGG,0.0401
18,GAATCATC,0.0732
19,AGTATGAT,0.286
20,CTTTGGGA,-0.187
21,CCGTCATC,0.36
22,CGTCGTCA,0.362
23,GTAATGAA,0.281
24,GTACGACA,0.326
25,CCTCGTCG,-0.233

row,Sequence,PBM E-score
1,AGTATTTC,0.108
2,CCGTAGCA,-0.064
3,AAGCGTAG,-0.0528
4,GCATCTCC,-0.341
5,ATGCTCGA,0.00694
6,ATCACCAA,0.0298
7,GTAGAGGA,-0.194
8,CCACGTCG,0.168
9,AAAGGGGT,-0.26
10,CCGATGAA,-0.198
11,GACACTGC,-0.0761
12,ATGGTGGC,-0.29
13,ATAAGAGA,0.0988
14,GCGCAACA,0.175
15,CGGACGTA,0.353
16,GGTAGCCA,-0.238
17,AATGACAT,0.4
18,AAGACGGA,-0.0952
19,GTGGCGCA,0.0382
20,GGTAACCA,-0.101
21,ATAATGAG,0.114
22,AATGCTTA,-0.1
23,ACGACGCG,0.148
